A short description of assay [1]: resazurin metabolic signal in HepG2 cells – cell-based, resazurin fluorescence, 24 h, PK04 Diversity Set, profiling panel (AID 1172). As to conditions: HepG2 viability, higher = more signal. (The colour change of resazurin is a common sign of viable cells or microbes.)
Assay [2] can be described thus: budding yeast growth changes without added modifier – OD600, strain BY4716, 24 h, basal condition, primary screen (AID 1173). As to conditions: S. cerevisiae BY4716 growth, OD600, 24 h; higher = more signal, called active from +8 up or from −8 down.
A short description of assay [3]: viability profiling in MM1S myeloma cells – cell-based, resazurin fluorescence, basal, 24 h, PK04 Diversity Set, profiling panel (AID 1174).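 Further: MM1S multiple myeloma cell line.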 As to conditions: higher = more signal, called active from +8 up or from −8 down.
The target in assay [4] is Dihydroorotate dehydrogenase (quinone), mitochondrial (Plasmodium falciparum (isolate 3D7)) (UniProt Q08210). Description: inhibition of P. falciparum DHODH – biochemical, C-terminal His tag, absorbance 600 nm, primary screen (AID 1175).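 Further: recombinant parasite enzyme with a five histidine tag at its C terminus.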 As to conditions: PfDHODH enzyme, DCIP absorbance 600 nm; higher = more signal, called active from +8 up or from −8 down.
Dihydroorotate dehydrogenase (quinone), mitochondrial (Plasmodium falciparum (isolate 3D7)), sequence (Q08210 whole entry, looked up): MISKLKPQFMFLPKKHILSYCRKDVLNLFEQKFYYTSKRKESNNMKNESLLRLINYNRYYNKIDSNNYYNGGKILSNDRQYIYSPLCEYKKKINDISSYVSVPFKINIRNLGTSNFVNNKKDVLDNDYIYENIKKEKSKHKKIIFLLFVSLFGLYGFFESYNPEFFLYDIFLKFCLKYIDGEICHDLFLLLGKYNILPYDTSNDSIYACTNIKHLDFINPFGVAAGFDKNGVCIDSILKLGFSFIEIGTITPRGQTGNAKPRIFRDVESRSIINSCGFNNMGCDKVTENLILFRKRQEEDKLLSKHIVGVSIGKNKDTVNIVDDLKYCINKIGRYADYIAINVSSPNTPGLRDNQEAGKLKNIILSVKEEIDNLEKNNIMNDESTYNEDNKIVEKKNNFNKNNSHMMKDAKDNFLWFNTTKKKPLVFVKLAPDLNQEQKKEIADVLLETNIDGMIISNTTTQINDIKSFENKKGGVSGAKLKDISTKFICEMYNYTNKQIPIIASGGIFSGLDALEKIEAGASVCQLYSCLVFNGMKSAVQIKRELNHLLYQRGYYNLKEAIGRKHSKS
The nature of assay [5]: inhibition of PAO1 biofilm formation – strain PAO1, LB-PBS medium, absorbance 600 nm, primary screen (AID 1176). As to conditions: P. aeruginosa PAO1 growth/biofilm, A600, 12 h; higher = more signal.
The nature of assay [6]: growth modulation of vineyard yeast isolate – strain RM11-1a, OD600, basal, 24 h, primary screen (AID 1177).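 Further: cultures grown under basal conditions with no added stressor.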 As to conditions: S. cerevisiae RM11-1a growth, OD600, 24 h; higher = more signal, called active from +8 up or from −8 down.
The nature of assay [7]: growth of efflux-deficient E. coli DRC39 – strain DRC39, OD650, 24 h, E. coli filamentation inducers, primary screen (AID 1178).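 Further: growth measured as culture turbidity by optical density at 650 nm.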 As to conditions: E. coli DRC39 acrAB, higher = more signal, called active from +8 up or from −8 down.
Assay [8] is described as follows: growth of efflux-deficient E. coli DRC39 – strain DRC39, OD650, 48 h, E. coli filamentation inducers, primary screen (AID 1179).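 Further: screen aims at cell division blockers that make cells filament.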 As to conditions: E. coli DRC39 delta-acrAB growth, higher = more signal, called active from +8 up or from −8 down.
Assay [9] is described as follows: viability profiling in RPMI8226 myeloma cells – cell-based, resazurin fluorescence, basal, 24 h, PK04 Diversity Set, profiling panel (AID 1180).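 Further: RPMI8826 multiple myeloma cell line at 5000 cells per well.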 As to conditions: higher = more signal.
The target in assay [10] is E3 ubiquitin-protein ligase XIAP (Homo sapiens) (UniProt P98170). Description: small molecules binding XIAP protein – biophysical, small-molecule microarray, fluorescence 635 nm, primary screen (AID 1181).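 Further: score merges 667 nm emission and signal to noise over triplicate slides.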 As to conditions: higher = more signal.
E3 ubiquitin-protein ligase XIAP (Homo sapiens), sequence (P98170 whole entry, looked up, the tested form may be a part): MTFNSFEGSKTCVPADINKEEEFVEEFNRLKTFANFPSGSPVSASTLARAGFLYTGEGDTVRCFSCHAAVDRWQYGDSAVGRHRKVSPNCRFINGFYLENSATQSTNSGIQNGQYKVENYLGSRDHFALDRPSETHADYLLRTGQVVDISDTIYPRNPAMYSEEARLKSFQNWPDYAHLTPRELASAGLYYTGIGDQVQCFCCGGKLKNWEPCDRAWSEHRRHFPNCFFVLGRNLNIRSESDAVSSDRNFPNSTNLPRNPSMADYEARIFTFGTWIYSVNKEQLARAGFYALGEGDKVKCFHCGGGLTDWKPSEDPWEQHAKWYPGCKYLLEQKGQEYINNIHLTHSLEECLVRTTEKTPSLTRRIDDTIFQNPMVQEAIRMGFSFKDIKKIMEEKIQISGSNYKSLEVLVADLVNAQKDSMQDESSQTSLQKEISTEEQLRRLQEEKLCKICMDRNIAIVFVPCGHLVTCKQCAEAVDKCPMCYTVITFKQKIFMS
For assay [11], the system named is XIP peptide (Xip251-270) binding. Description: XIP fragment 251-270 binding compounds – biochemical, small-molecule microarray, fluorescence 635/667 nm, 0.1 µg/mL protein, primary screen (AID 1182). As to conditions: fluorescent protein binding, 635 nm, higher = more signal, called active from +8 up or from −8 down.
The subject of another assay is XIP peptide (Xip251-270). In words: compounds binding XIP fragment 251-270 – biochemical, small-molecule microarray, fluorescence 635/667 nm, 0.5 µg/mL protein, primary screen (AID 1183). As to conditions: fluorescence 635 nm, higher = more signal.
The nature of assay [12]: blood-stage malaria parasite viability loss – strain 3D7, DAPI fluorescence, 100 nL, primary screen (AID 1184).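 Further: parasites grown inside human red blood cells in medium with human serum.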 As to conditions: P. falciparum 3D7 growth, 3 d, higher = more signal.
Assay [13] concerns the target Homeobox protein Hox-A13 (Mus musculus) (UniProt Q62424). Description: disruptors of Hoxa13 oligonucleotide interaction – biochemical, fluorescence polarization, labeled oligonucleotide, primary screen (AID 1185). As to conditions: Hoxa13:DNA binding, 15 min, higher = more signal, called active from +8 up or from −8 down. (In fluorescence polarisation assays a small probe gives low polarisation when free and higher when bound to something large.)

A short description of assay [14]: blockers of DNA damage checkpoint Chk1 activation – imaging, HeLa, hydroxyurea, phospho-Chk1 antibody, percent positive cells, primary screen (AID 1186). As to conditions: hydroxyurea-induced phospho-Chk1 immunofluorescence imaging, higher = more signal.
Assay [15] can be described thus: blockers of DNA damage checkpoint Chk1 activation – imaging, HeLa, hydroxyurea, phospho-Chk1 nuclear intensity, primary screen (AID 1187). As to conditions: hydroxyurea-induced phospho-Chk1 immunofluorescence imaging, higher = more signal.

The source of these data is PubChem BioAssay.

Activity calls are given as the source filed them. Unless noted, how the calls were made is not given here.

Homeobox protein Hox-A13 (Mus musculus), sequence (Q62424 whole entry, looked up): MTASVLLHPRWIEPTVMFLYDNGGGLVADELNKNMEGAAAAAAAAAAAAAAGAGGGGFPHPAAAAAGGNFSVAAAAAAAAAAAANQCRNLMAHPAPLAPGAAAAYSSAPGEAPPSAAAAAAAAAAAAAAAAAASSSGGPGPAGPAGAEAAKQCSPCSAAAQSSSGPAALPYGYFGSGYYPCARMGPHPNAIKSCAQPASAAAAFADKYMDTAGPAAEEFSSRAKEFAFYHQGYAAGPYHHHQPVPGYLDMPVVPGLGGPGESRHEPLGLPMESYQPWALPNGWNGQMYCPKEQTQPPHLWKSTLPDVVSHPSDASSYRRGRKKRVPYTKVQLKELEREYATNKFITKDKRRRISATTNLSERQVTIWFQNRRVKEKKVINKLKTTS

On to `CC(C)N1C(=O)[C@@]2(c3ccc([N+](=O)[O-])cc3)CC(=O)N(C3CCCCC3)[C@@H]2c2ccc(CO)cc21`, for which the z-score is 1.86 in assay [1]; 0.833 (inactive) in assay [2]; 0.927 (inactive) in assay [3]; -0.0065 (inactive) in [5]; -0.466 (inactive) in assay [6]; 0.026 (inactive) in [7]. In addition, the z-score in [8] is -0.303 (inactive); in [9], 0.833; in assay [12], 0.501; in [13], 0.0267 (inactive); in assay [14], -0.135 (inactive); in assay [15], -0.141 (inactive). Also, the composite z-score is -13.8 (active) in assay [4], 0.0037 in [10], 0.888 (inactive) in assay [11] and 0.287 in the assay with XIP peptide (Xip251-270).

In the case of `CC(=O)N1Cc2ccccc2C[C@]2(N=C(c3ccc(OCCCO)cc3)O[C@@H]2c2ccccc2)C1=O`, the z-score in [1] was -0.908; in assay [2], -0.776 (inactive); in [3], -2.6 (inactive); in assay [5], 0.122 (inactive); in [6], 1.93 (inactive); in assay [7], 1.55 (inactive). For the same compound, the z-score in assay [8] is 1 (inactive); in assay [9], -3.96; in assay [12], -1.42; in [13] it was -4.24 (inactive); in [14], -0.151 (inactive); in assay [15] it was -0.0442 (inactive). Further, the composite z-score is -0.375 (inactive) in assay [4], 0.247 in assay [10], 1.84 (inactive) in [11] and 0.836 with XIP peptide (Xip251-270).

In the case of `CON(C)C(=O)C=C1C[C@@H](c2cccc(Cl)c2)O[C@@H](c2cccc(Cl)c2)O1`, the z-score in [1] is 0.485; in assay [2], -0.283 (inactive); in [3], 0.0896 (inactive); in [5] it was -0.184 (inactive); in [6] it was 1.21 (inactive); in assay [7], -0.471 (inactive). Moreover, the z-score is 0.134 (inactive) in [8]; 0.515 in assay [9]; -2 in assay [12]; -3.48 (inactive) in assay [13]; -0.0938 (inactive) in assay [14]; -0.0296 (inactive) in [15]. Moreover, the composite z-score in [4] was -0.558 (inactive); in [10], -0.0827; in [11], 2.75 (inactive); in the assay on XIP peptide (Xip251-270), 0.454.

Consider `C=C(CCCC)C(=O)CC[C@@H](OC(=O)c1ccccc1-c1ccccc1C(=O)O)c1cccc(OCCO)c1`, for which the z-score in assay [1] is -0.269; in assay [2] it was -1.46 (inactive); in [3] it was -0.348 (inactive); in assay [5], 0.543 (inactive); in assay [6], 0.134 (inactive); in assay [7] it was -0.285 (inactive). Also, the z-score in assay [8] was -0.549 (inactive); in [9], -0.301; in assay [12], -2.46; in [13], -5.72 (inactive); in assay [14], 0.456 (inactive); in assay [15] it was 0.408 (inactive). Moreover, the composite z-score in assay [4] is -0.556 (inactive); in assay [10], -0.23; in [11], 1.03 (inactive); in the assay on XIP peptide (Xip251-270) it was 0.204.

Turning to `CCOC(=O)[C@@H]1[C@@H]2C(=O)N(CC)C(=O)[C@@H]2C[C@@H]1Sc1ccccc1`, the z-score in [1] is 0.0632; in assay [2] it was -0.325 (inactive); in [3], -0.33 (inactive); in [5], 0.257 (inactive); in assay [6] it was 0.866 (inactive); in [7], -0.638 (inactive). For the same compound, the z-score in [8] is -0.894 (inactive); in assay [9] it was -0.458; in assay [12], -0.555; in [13] it was -4.73 (inactive); in assay [14], 0.899 (inactive); in [15], 0.647 (inactive). For the same compound, the composite z-score in assay [4] is 0.917 (inactive); in assay [10], -0.127; in [11] it was -0.266 (inactive); in the assay with XIP peptide (Xip251-270), 0.313.

Regarding `CC(=O)n1cc(C(O)C2C=CC3C(=O)N(c4ccccc4)C(=O)C3N2Nc2ccccc2)c2ccccc21` (configuration not stated), the z-score was -1.51 in [1]; -3.18 (inactive) in [2]; -2.12 (inactive) in assay [3]; 0.807 (inactive) in assay [5]; 0.127 (inactive) in [6]; -0.0484 (inactive) in [7]. Also, the z-score was -0.602 (inactive) in assay [8]; -1.76 in assay [9]; -0.4 in assay [12]; -3.42 (inactive) in assay [13]; 0.863 (inactive) in assay [14]; 0.355 (inactive) in [15]. For the same compound, the composite z-score in [4] is 0.342 (inactive); in assay [10] it was 0.0297; in [11], 0.853 (inactive); in the assay on XIP peptide (Xip251-270) it was -0.515.

With `NCCCCCNC(=O)[C@@H]1C[C@@H]2C(=O)N[C@@H](CCCCN)C(=O)N2[C@@H]1c1cccc(OCCO)c1`, the z-score in assay [1] is 1.03; in assay [2] it was 0.198 (inactive); in assay [3], 1.11 (inactive); in assay [5], -0.105 (inactive); in assay [6] it was -0.0041 (inactive); in assay [7], 0.928 (inactive). The z-score in [8] is 1.22 (inactive); in assay [9], 1; in assay [12] it was -0.119; in [13], -0.453 (inactive); in assay [14], 0.0424 (inactive); in assay [15], -0.0136 (inactive). Also, the composite z-score in assay [4] was -0.308 (inactive); in [10] it was -0.399; in assay [11], 0.824 (inactive); with XIP peptide (Xip251-270), 0.793.
